In PubChem BioAssay (EPA / NIEHS):
Results filed as inconclusive are left out. Active and inactive are the calls of the source. How the source made its calls, unless noted: active means hit-call score of the fitted dose curve at least 0.9, where 1 is the maximum; inconclusive means response in the unintended direction; inactive means score below 0.9.

How the values were obtained:
[1] = Tanguay_ZF_120hpf_OTIC_legacy: (Legacy) Oregon State University Tanguay Lab 120 Hour Post-fertilization zebrafish Assay for Otic Vesicle Malformation (AID 2283639)
In short: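 Tropical 5D wild-type zebrafish embryos were exposed statically in sealed, foil-covered plates at 28C until 120 hpf, with 0.64% (vol/vol) DMSO final. Otic vesicle malformation was scored present/absent by brightfield microscopy, with DMSO as baseline.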

[2] = Tanguay_ZF_120hpf_PE_legacy: (Legacy) Oregon State University Tanguay Lab 120 Hour Post-fertilization zebrafish Assay for Pericardial Edema (AID 2283640);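 on AC50: potency for increased incidence of pericardial edema versus DMSO baseline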
In short: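 Tropical 5D wild-type zebrafish embryos were statically exposed until 120 hpf at 28C, with 0.64% DMSO final. Pericardial edema was scored by brightfield as present or absent; endpoints were not scored in dead embryos.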

[3] = Tanguay_ZF_120hpf_BRAI_legacy: (Legacy) Oregon State University Tanguay Lab 120 Hour Post-fertilization zebrafish Assay for Brain Malformation (AID 2283641)
In short: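 Tropical 5D wild-type zebrafish embryos exposed statically until 120 hpf at 28C, 0.64% DMSO final, sealed and dark. Brain malformation scored present/absent by brightfield at 120 hpf; dead embryos excluded. Trimethyltin chloride 5uM positive control.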

[4] = Tanguay_ZF_120hpf_SOMI_legacy: (Legacy) Oregon State University Tanguay Lab 120 Hour Post-fertilization zebrafish Assay for Somite Malformation (AID 2283647)
In short: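 Dechorionated Tropical 5D wild-type zebrafish embryos, one per well from 6 hpf, statically exposed at 28C to 120 hpf in 0.64% DMSO; somite malformation scored present/absent by brightfield; trimethyltin 5 uM positive control; dead embryos not scored.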

[5] = Tanguay_ZF_120hpf_PFIN_legacy: (Legacy) Oregon State University Tanguay Lab 120 Hour Post-fertilization zebrafish Assay for Pectoral Fin Malformation (AID 2283648);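 further: each larva judged yes or no for fin defect by brightfield with dead larvae skipped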
In short: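 Tropical 5D wild-type embryos, dechorionated with pronase at 4 hpf, were placed singly in wells at 6 hpf and statically exposed until 120 hpf at 28C, sealed and dark, with 0.64% (vol/vol) final DMSO; pectoral fin malformation scored present/absent.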

[6] = Tanguay_ZF_120hpf_CFIN_legacy: (Legacy) Oregon State University Tanguay Lab 120 Hour Post-fertilization zebrafish Assay for Caudal Fin Malformation (AID 2283649)
In short: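 Dechorionated Tropical 5D wild-type embryos, one per well from 6 hpf, static exposure to 120 hpf at 28C in 0.64% DMSO. Caudal fin malformation scored by brightfield as present/absent; not scored in dead embryos.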

[7] = Tanguay_ZF_120hpf_CIRC_legacy: (Legacy) Oregon State University Tanguay Lab 120 Hour Post-fertilization zebrafish Assay for Circulatory Malformation (AID 2283651)
In short: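 Tropical 5D wild-type embryos, dechorionated with pronase at 4 hpf, were placed singly in wells at 6 hpf and exposed statically at 28C to 120 hpf (0.64% DMSO final). Circulatory malformation was scored present/absent by brightfield microscopy.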

[8] = Tanguay_ZF_120hpf_PIG_legacy: (Legacy) Oregon State University Tanguay Lab 120 Hour Post-fertilization zebrafish Assay for Pigmentation Malformation (AID 2283650)
In short: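 Tropical 5D wild-type zebrafish embryos, dechorionated with pronase at 4 hpf, were exposed singly from 6 hpf to 120 hpf statically at 28C in sealed, dark plates with 0.64% DMSO; pigmentation scored present/absent by brightfield microscopy, fitted against DMSO.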

[9] = read-out: kallikrein-3 (KLK3), KLK3 (gene 354); experiment: LTEA_HepaRG_KLK3: Life Technologies and Expression Analysis (LTEA) Assay for kallikrein-3 (KLK3) using HepaRG (AID 2283652; active means hit-call score of the fitted dose curve at least 0.9, where 1 is the maximum; inactive means score below 0.9); settings: mRNA level, 48 h; actives raise or lower the signal
In short: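 Differentiated human HepaRG cells in serum-free induction medium exposed 48 h in duplicate, eight-point half-log series from 100 uM in 0.5% DMSO. KLK3 mRNA by qRT-PCR, normalised to ACTB, GAPDH, POLR2A; bidirectional fit versus DMSO.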

[10] = read-out: solute carrier (SLC22A6), SLC22A6 (gene 9356); experiment: LTEA_HepaRG_SLC22A6: Life Technologies and Expression Analysis (LTEA) Assay for solute carrier (SLC22A6) using HepaRG (AID 2283653; active means hit-call score of the fitted dose curve at least 0.9, where 1 is the maximum; inactive means score below 0.9); settings: mRNA level, 48 h; actives raise or lower the signal
In short: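 Differentiated HepaRG cells exposed 48 h in serum-free induction medium to 8 half-log concentrations, top 100 uM, in 0.5% DMSO; SLC22A6 mRNA by Fluidigm qRT-PCR normalized to ACTB, GAPDH, POLR2A, fitted bidirectionally versus DMSO.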

Measured: AC50

C=CCc1ccc(O)c(OC)c1
inactive: [1] | [2] | [3] | [4] | [5] | [6] | [7]

c1cc(-c2ccncc2)ccn1
inactive: [1] | [2] | [3] | [5] | [8] | [7]

CCCCCCC(=O)OCC
inactive: [1] | [2] | [3] | [4] | [5] | [7]

Nc1nc(N)c2nc(CNc3ccc(C(=O)N[C@@H](CCC(=O)O)C(=O)O)cc3)cnc2n1
inactive: [1] | [2] | [3] | [4] | [5] | [7]

C1CCC(SSC2CCCCC2)CC1
inactive: [1] | [2] | [3] | [4] | [5] | [6] | [9] | [10]

CCCCOC(=O)CCCCCCCCC(=O)OCCCC
inactive: [1] | [2] | [4] | [5] | [6] | [7]

Cc1cc(NC(=O)C(=O)O)cc(C)c1Oc1ccc(O)c2c1CCC2
active: [3] 0.546 µM | [5] 0.499 µM
inactive: [1] | [2] | [4] | [6] | [7]

CCCCCCOCCO
inactive: [1] | [2] | [3] | [4] | [5] | [7]

O=C(O)CCCCC(=O)O
inactive: [1] | [2] | [3] | [4] | [5] | [6] | [7]

CNC(=O)[C@H]1O[C@@H](n2cnc3c(NCc4cc(Cl)ccc4OCc4cc(C)no4)ncnc32)[C@H](O)[C@@H]1N
inactive: [1] | [2] | [4] | [6] | [7]

CCc1c(C(=O)NN2CCCCC2)nn(-c2ccc(Cl)cc2Cl)c1-c1ccc(Br)cc1
inactive: [1] | [2] | [3] | [4] | [6] | [7]

COc1ccc2c(c1)c(CC(=O)O)c(C)n2C(=O)c1ccc(Cl)cc1
inactive: [1] | [2] | [3] | [4] | [5] | [6] | [7]

Nc1ccccc1N
inactive: [1] | [4] | [5] | [6] | [8] | [7]
active: [2] 10.5 µM

Clc1cc(Cl)c(Cl)cc1Cl
inactive: [1] | [2] | [3] | [4] | [6] | [8] | [7]

O=[N+]([O-])C(CO)(CO)CO
inactive: [1] | [2] | [3] | [4] | [6] | [8] | [7]

C=CCOC(=O)c1ccccc1C(=O)OCC=C
active: [2] 46.9 µM
inactive: [1] | [4] | [5] | [8] | [7]

Cc1ccc(Cl)cc1
inactive: [1] | [2] | [3] | [5] | [6] | [9] | [10]

Oc1ccc2ccccc2c1N=Nc1ccccc1
inactive: [1] | [4] | [5] | [6] | [7] | [10]
active: [2] 35.2 µM

CCCCCCCCCCCCCCCCCC(=O)O
inactive: [1] | [2] | [3] | [5] | [6]

CC(C)(C)c1cc(O)c(C(C)(C)C)cc1O
active: [2] 34.3 µM
inactive: [1] | [3] | [4] | [6] | [7]

Nc1ccc(S(=O)(=O)c2ccc(N)cc2)cc1
inactive: [1] | [4] | [5] | [6] | [7]

Cc1cccc(C)c1O
inactive: [2] | [3] | [5] | [7]

CC(CO)OC(C)CO (stereo not drawn) (tested in a mixture with another compound)
inactive: [1] | [2] | [5] | [6]

NCCO
inactive: [2] | [3] | [4] | [5] | [6] | [8] | [7]

CCCCCCCCCCCC(=O)OC
inactive: [2] | [4] | [5] | [6] | [8] | [7]

CC1(C)NC(=O)NC1=O
inactive: [1] | [2] | [5] | [6]

Cc1ccc(C(C)C)c(O)c1
inactive: [1] | [2] | [5] | [6] | [7]

CC=Cc1ccc(O)c(OC)c1
inactive: [1] | [2] | [5] | [6] | [8]

FC(F)(F)C(F)(F)C(F)(F)C(F)(F)C(F)(F)C(F)(F)CCI
inactive: [2] | [3] | [4] | [5] | [6] | [7]

Cc1ccc(N(C)C)cc1
inactive: [4] | [5] | [8] | [7]

Cc1c(C(=O)O)c(O)cc2c1C(=O)c1c(O)c([C@@H]3O[C@H](CO)[C@@H](O)[C@H](O)[C@H]3O)c(O)c(O)c1C2=O
inactive: [2] | [4] | [5] | [6]

CN[C@H]1CC[C@@H](c2ccc(Cl)c(Cl)c2)c2ccc(S(N)(=O)=O)cc21
inactive: [1] | [3] | [5] | [6] | [7]

CC(=O)OC/C=C(\C)CCC=C(C)C
inactive: [2] | [3] | [4] | [5] | [6] | [8] | [7] | [9] | [10]

CCOC(=O)C(C)(C)Oc1ccc(Cl)cc1
active: [6] 69.7 µM
inactive: [2] | [3] | [4] | [7]

COc1ccc(S(=O)(=O)N2C(=O)[C@@](c3ccccc3OC)(N3C[C@H](O)C[C@H]3C(=O)N(C)C)c3cc(Cl)ccc32)c(OC)c1
inactive: [2] | [3] | [4] | [5] | [6] | [7]

Cc1ccc(C)c(O)c1C
inactive: [2] | [4] | [5] | [6] | [8] | [7]

NC(=O)Cn1c(=O)cc(CCN2CCN(c3nccc4sccc34)CC2)c2ccc(F)cc21
inactive: [1] | [2] | [5] | [6] | [7]

COCCOCCOC
inactive: [2] | [3] | [4] | [5] | [6] | [7]

C[C@]12C=CC(=O)C=C1CC[C@@H]1[C@@H]2C(=O)C[C@@]2(C)[C@H]1CC[C@]2(O)C(=O)CO
inactive: [1] | [3] | [4] | [5] | [6] | [7]

Nc1ccc2c(c1)C(=O)c1ccccc1C2=O
inactive: [1] | [3] | [4] | [5] | [6] | [7]

CCCc1cc(=O)[nH]c(=S)[nH]1
inactive: [2] | [3] | [4] | [5] | [6] | [8]

NS(=O)(=O)c1cc2c(cc1Cl)NCNS2(=O)=O
inactive: [1] | [3] | [4] | [5] | [6] | [7]

NCC1(Cc2noc(=O)[nH]2)CCCCC1
inactive: [2] | [5] | [6] | [8] | [7]

COc1ccc(C)cc1N
inactive: [1] | [3] | [4] | [5] | [6] | [7]

CCCCc1ccc2c(n1)[C@@H](c1ccc(OC)cc1C[C@H](C)C(=O)O)[C@H](C(=O)O)[C@H]2c1ccc2c(c1)OCO2
inactive: [2] | [3] | [4] | [5] | [6] | [7]

CCCCCCCCCCCCCO
inactive: [1] | [3] | [4] | [5] | [6] | [7]

CC(=O)Oc1ccccc1C(=O)O
inactive: [2] | [3] | [5] | [6] | [8] | [7]

CNCc1cc(F)ccc1Oc1ccc(Cl)c(Cl)c1
inactive: [1] | [3] | [5] | [6]

COC(=O)c1ccc(O)cc1
inactive: [2] | [3] | [4] | [5] | [6] | [7]
